Screening data (PubChem)
An excerpt weighted towards active compounds, which were near 2.4% of everything screened.
WRN helicase inh: inhibitors of human WRN helicase; WRN helicase unwinding, fluorescent forked duplex, kinetic; Potency, µM (doses to about 114 µM), usual class: inhibitors; 0.46% of 360,000 active; also: nearly all actives have a fitted effect of over 55% in size
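Screening of the MLSMR collection measured strand separation of a quenched forked DNA duplex (100 nM) by 20 nM WRN with 2 mM ATP, all final. Compounds were preincubated with enzyme 15 min at room temperature.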
Pol kappa inh-1: DNA polymerase kappa (human) inhibition. Q9UBT6. purified Pol kappa, fluorescent DNA synthesis assay, 10 min. Potency, µM (top dose mostly 107 µM), most hits filed as inhibitors. 0.53% of 400,000 active. AID 588579
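Enzyme at 10 nM met test compounds for 15 min at room temperature. Substrate addition (50 nM final) began the reaction, which was monitored by fluorescence at 0 and 10 min.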
Pol beta inh: blocks human DNA polymerase beta activity; P06746; AID 485314; Pol beta primer extension/strand displacement, fluorescence kinetic; Potency, µM (top dose mostly 114 µM), most hits filed as inhibitors; 1.3% of 340,000 active
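Human Pol beta at 10 nM; strand-displacement substrate 50 nM final. Compound exposure 15 min at room temperature before start, reaction 10 min at room temperature.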
Pol eta inh-1: blocks human DNA polymerase eta activity; Potency, µM (series often up to 114 µM), usual class: inhibitors; 1.2% of 390,000 active; AID 588591; recombinant Pol eta, fluorescent DNA replication assay
Target sequence (Q9Y253 whole entry, looked up): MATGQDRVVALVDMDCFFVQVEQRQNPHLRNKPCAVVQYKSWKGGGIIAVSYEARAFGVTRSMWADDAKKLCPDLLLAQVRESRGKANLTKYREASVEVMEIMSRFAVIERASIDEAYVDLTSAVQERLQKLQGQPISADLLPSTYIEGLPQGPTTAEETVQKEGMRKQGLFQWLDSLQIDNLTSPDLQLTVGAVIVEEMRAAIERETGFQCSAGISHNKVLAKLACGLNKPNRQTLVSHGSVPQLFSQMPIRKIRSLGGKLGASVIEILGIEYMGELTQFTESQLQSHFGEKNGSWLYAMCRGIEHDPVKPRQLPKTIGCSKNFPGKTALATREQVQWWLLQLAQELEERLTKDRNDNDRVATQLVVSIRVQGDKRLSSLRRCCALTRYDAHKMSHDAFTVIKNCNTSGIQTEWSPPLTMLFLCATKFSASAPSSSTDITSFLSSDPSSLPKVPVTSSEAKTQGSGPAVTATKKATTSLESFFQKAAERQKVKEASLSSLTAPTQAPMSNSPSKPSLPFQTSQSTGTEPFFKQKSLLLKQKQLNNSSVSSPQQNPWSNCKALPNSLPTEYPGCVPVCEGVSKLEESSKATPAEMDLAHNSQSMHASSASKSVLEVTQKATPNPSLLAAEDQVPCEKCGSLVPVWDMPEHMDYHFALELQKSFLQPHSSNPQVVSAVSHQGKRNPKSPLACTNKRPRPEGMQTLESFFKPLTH
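Pol eta (10 nM) was preincubated with compounds for 15 min at room temperature, after which fluorescent replication substrate (50 nM final) was added to start the reaction. Fluorescence was read kinetically at 0 and 10 min.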
Pol iota inh: blocks human DNA polymerase iota activity. AID 588590. 1% of 390,000 active. Pol iota fluorescent replication assay, 10 min. Potency, µM (titrated, usually from 115 µM), actives largely listed as inhibitors. Q9UNA4
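Pol iota at 10 nM preincubated 15 min with compounds at room temperature; reaction started with fluorescent substrate, 50 nM final. Fluorescence read kinetically at 0 and 10 min; buffer-only wells as negative control.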
FEN1 inhibitor: human FEN1 inhibition | Recombinant FEN1 flap cleavage, fluorescence, 15 min | AID 588795 | P39748 | Potency, µM (doses to about 114 µM), usual class: inhibitors | 0.35% of 390,000 active; also: nearly all actives have a fitted effect of over 65% in size
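Steps: FEN1 (10 nM) dispensed; compound added by pin tool; 15 min at room temperature; substrate added to 50 nM final; reads at 0 min and 15 min; data normalized and fitted (four-parameter Hill).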
GALK confirm: confirmation of human galactokinase (GALK) inhibitors; 70% of 150 active; Potency, µM (highest dose often 115 µM), hits mostly inhibitors; shares compounds with Pol eta inh-1; AID 2015; purified GALK, Kinase-Glo ATP depletion luminescence
Redox cycling: counter-screen for GALK inhibitors: redox cycling H2O2 generation. shares compounds with Pol eta inh-1. Phenol red-HRP H2O2 redox cycling, absorbance 600 nm. Potency, µM (series often up to 115 µM), actives largely listed as inhibitors. 40% of 150 active
HEK293 tox: HEK-293 cytotoxicity, GALK inhibitor secondary. Potency, µM (titrated, usually from 46.1 µM), actives largely listed as inhibitors. 10% of 170 active. HEK-293 viability, ATP luminescence (CellTiter-Glo), 24/48 h. AID 2547. shares compounds with Pol eta inh-1
Pol kappa inh-2: confirmation of human DNA polymerase kappa inhibitors; shares compounds with Pol eta inh-1; purified Pol-kappa, fluorescent strand-displacement substrate; Potency, µM, usual class: inhibitors; 76% of 920 active
Pol eta inh-2: confirmation of human DNA polymerase eta inhibitors; Pol eta primer extension, TAMRA/BHQ fluorescence, 10 min; shares compounds with Pol eta inh-1; 64% of 2,600 active; Potency, µM, most hits filed as inhibitors; AID 720502
Hits are given with their value; - = inactive; ? = inconclusive; . = no result given; [ ] = dose if it differs, or a comment. Calls follow the shape of the dose curve; as a rule, active = well fitted curve in the direction sought with a large enough effect; inconclusive = small, poorly fitted or top-dose-only effect, or another doubt; inactive = no such curve, though single readings can be large; an effect the other way counts as inactive or inconclusive.

SMILES	WRN helicase inh	Pol kappa inh-1	Pol beta inh	Pol eta inh-1	Pol iota inh	FEN1 inhibitor	Pol eta inh-2	others
COc1cc(/C=C2\C(=N)N3N=C(S(C)(=O)=O)SC3=NC2=O)ccc1OS(=O)(=O)c1ccc(C)cc1	-[11.6 µM]	?	100µM	32µM	20µM	-	48
COc1ccc(OC)c(N(CC(=O)Nc2ccccc2)S(=O)(=O)c2ccccc2)c1	-	-	-	-	-	-	.
Cc1ccc(NC(=O)Cn2c(=O)n(CCc3ccccc3)c(=O)c3c4c(sc32)CCCC4)cc1C	.	-	-	-	-	-	.
Nc1nc(SCC(=O)Nc2ccc(C(F)(F)F)cc2)[nH]c(=O)c1NC(=O)c1ccc(F)c(F)c1	-	-	-	-	-	-	.
c1ncc(CCCC2CCNCC2)[nH]1	.	-	.	.	.	.	.
COc1ccc(NC(=O)CSc2sc3c(O)cc(=O)[nH]c3c2C#N)c(OC)c1	?	?	1.58µM	22.4µM	2.51µM	31.6µM	?	Pol kappa inh-2=?
Cc1ccc(C2C(=O)N(C3CCCCCC3)CC(=O)N2CCC2=CCCCC2)cc1 (centres undefined)	.	-	-	-	-	-	.
COc1ccc(CC(=O)N/N=C/c2ccc(-c3cccc(C(=O)O)c3)o2)cc1OC	-	79.4µM	12.6µM	10µM	?	-	19	Pol kappa inh-2=11.9
Cc1ccc(-c2cc(-c3ccccc3)nc(N)c2C#N)o1	-	-	-	-	-	-	.
N#Cc1ccccc1OCC(=O)NC(=O)NCc1ccco1	-[11.6 µM]	-	-	39.8µM	?	-	?
CN(C)c1ccc(/C=C2/CCc3ccccc32)cc1	.	-	.	.	-	-	.
Cc1ccc(-c2noc(-c3nnn(CC(=O)Nc4cccc(C(F)(F)F)c4)c3N)n2)cc1	.	-	?	.	-	-	.
COc1cc(/C=C2/C(=N)N3C(c4ccccc4)=CSC3=NC2=O)ccc1OCC(=O)O	-[11.6 µM]	-	-	20µM	-	?	?
C#CCOc1ccc(/C=C2/C(=O)N(c3cccc(C(=O)O)c3)N=C2C)cc1OC	?	-	-	50µM	2µM	?	?
COc1cc(/C=C2\COC/C(=C\c3ccc(O)c(OC)c3)C2=O)ccc1O	-[11.6 µM]	-	-	?	?	?	.
CCOc1ccc(N(C)c2ccc(/C=C3/SC(=S)NC3=O)cc2)cc1	?	-	?	-	?	?	.
CCOc1ccccc1NC(=O)c1cn(C2CCCC2)c(=O)c2c1c1ccccc1n2C	.	-	-	-	-	-	.
CC(NC(=O)C(=O)Nc1c2c(nn1-c1ccc(F)cc1)CSC2)c1ccccc1 (centres undefined)	.	-	?	-	?	-	.
CCc1nnc(SC(CC)C(=O)Nc2cccc(OC)c2)c2cc3oc(C)cc3n12 (centres undefined)	.	-	-	.	-	-	.
COc1ccc2[nH]cc(CCNc3ncncc3-c3ccccc3C(F)(F)F)c2c1	.	-	.	.	.	.	.
Cc1ccc(NC(=O)CCC(=O)c2ccc(Cl)s2)nc1	-	?	.	40µM	?	-	.	Pol kappa inh-2=?
Cc1cccc(/C=C/C(=O)c2cc(Br)ccc(=O)c2O)c1	?	?	?	32µM	0.89µM	?	?
CCc1ccc2oc(-c3ccc(C)c(NC(=O)c4ccc(C#N)cc4F)c3)nc2c1	.	-	-	-	-	-	.
Cc1ccccc1OCC(=O)OCc1cc(=O)n2nc(-c3cccs3)sc2n1	.	-	?	-	?	-	.
CC(=O)Oc1ccc2c(=O)c(Oc3ccccc3)coc2c1OC(C)=O	?	14.1µM	10µM	6.31µM	12.6µM	?	?
SMILES	WRN helicase inh	Pol kappa inh-1	Pol beta inh	Pol eta inh-1	Pol iota inh	FEN1 inhibitor	Pol eta inh-2	others
CCn1nc(C(=O)Nc2ccc(S(=O)(=O)Nc3nccs3)cc2)c2ccccc2c1=O	-	-	-	?	-	-	.
CN(C)S(=O)(=O)c1ccc(Cl)c(NC(=O)COC(=O)/C=C/c2ccco2)c1	-	-	?	?	?	-	?
Cc1ccccc1NS(=O)(=O)c1ccc2[nH]cc(C(=O)N3CCCC3)c(=O)c2c1	.	-	?	89.1µM	?	-	?
O=C(COC(=O)COc1ccccc1)NCc1ccco1	-	-	.	-	-	-	.
O=c1c(O)c(-c2ccc(O)cc2)oc2cc(O)ccc12	.	-[19.4 µM]	.	.	.	.	.
Cc1ccc(OCCn2nnc3sc4c(c3c2=O)CCC(C)C4)cc1 (centres undefined)	.	-	-	.	-	-	.
CC1(C)OC(C)(C)/C(=C/Nc2ccc(O)cc2)C1=O	-	-	?	17.8µM	?	-	?	Pol kappa inh-2=?
NS(=O)(=O)c1ccc(NC(=O)CSc2nnc(NC3CC3)s2)cc1	?	?	.	20µM	40µM	-	67
COc1ccc2[nH]cc(CCNc3ccnc(-c4ccc(C(=O)N(C)C)cc4)n3)c2c1	.	-	.	.	.	.	.
C=CCOc1cccc(/C=C\c2nc(O)c([N+](=O)[O-])c(=O)[nH]2)c1	-	-	-	-	?	-	.
CC(C)COC[C@H](CN(Cc1ccccc1)c1ccccc1)N1CCCC1	.	-[12 µM]	.	.	.	.	.
N#CC1=C(N)Oc2n[nH]c(-c3cccnc3)c2C1c1ccc([N+](=O)[O-])o1 (centres undefined)	?	?	-	28.2µM	?	-	67.5
CCS(=O)(=O)C1=NN2C(=N)/C(=C\c3ccc(OC(=O)c4ccco4)c(Br)c3)C(=O)N=C2S1	.	.	89µM	.	.	.	.	GALK confirm=30µM;Redox cycling=-;HEK293 tox=-
